ChEMBL document CHEMBL3988442, “University of Dundee, Small-Polar-MMV Screening Library” (2021)
For some assays here: Results with a measured potency or affinity are listed apart.

Tests used:
Parameters in all cases: scale not given: direction of the effect not stated beside the values
[1] = biological target: Protein translocase subunit SecA (Escherichia coli (strain K12)) (UniProt P10408); experiment: Assay to Identify E. coli SecA ATPase Inhibitors; format: functional; conditions: 30 µM
[2] = biological target: T1, Ubiquitin-activating enzyme e1, putative (Leishmania donovani (strain BPK282A1)) (UniProt E9BSI1); experiment: Leishmania donovani Ubiquitin Activating Enzyme (LdE1); format: functional; conditions: 30 µM
T1 sequence (whole entry): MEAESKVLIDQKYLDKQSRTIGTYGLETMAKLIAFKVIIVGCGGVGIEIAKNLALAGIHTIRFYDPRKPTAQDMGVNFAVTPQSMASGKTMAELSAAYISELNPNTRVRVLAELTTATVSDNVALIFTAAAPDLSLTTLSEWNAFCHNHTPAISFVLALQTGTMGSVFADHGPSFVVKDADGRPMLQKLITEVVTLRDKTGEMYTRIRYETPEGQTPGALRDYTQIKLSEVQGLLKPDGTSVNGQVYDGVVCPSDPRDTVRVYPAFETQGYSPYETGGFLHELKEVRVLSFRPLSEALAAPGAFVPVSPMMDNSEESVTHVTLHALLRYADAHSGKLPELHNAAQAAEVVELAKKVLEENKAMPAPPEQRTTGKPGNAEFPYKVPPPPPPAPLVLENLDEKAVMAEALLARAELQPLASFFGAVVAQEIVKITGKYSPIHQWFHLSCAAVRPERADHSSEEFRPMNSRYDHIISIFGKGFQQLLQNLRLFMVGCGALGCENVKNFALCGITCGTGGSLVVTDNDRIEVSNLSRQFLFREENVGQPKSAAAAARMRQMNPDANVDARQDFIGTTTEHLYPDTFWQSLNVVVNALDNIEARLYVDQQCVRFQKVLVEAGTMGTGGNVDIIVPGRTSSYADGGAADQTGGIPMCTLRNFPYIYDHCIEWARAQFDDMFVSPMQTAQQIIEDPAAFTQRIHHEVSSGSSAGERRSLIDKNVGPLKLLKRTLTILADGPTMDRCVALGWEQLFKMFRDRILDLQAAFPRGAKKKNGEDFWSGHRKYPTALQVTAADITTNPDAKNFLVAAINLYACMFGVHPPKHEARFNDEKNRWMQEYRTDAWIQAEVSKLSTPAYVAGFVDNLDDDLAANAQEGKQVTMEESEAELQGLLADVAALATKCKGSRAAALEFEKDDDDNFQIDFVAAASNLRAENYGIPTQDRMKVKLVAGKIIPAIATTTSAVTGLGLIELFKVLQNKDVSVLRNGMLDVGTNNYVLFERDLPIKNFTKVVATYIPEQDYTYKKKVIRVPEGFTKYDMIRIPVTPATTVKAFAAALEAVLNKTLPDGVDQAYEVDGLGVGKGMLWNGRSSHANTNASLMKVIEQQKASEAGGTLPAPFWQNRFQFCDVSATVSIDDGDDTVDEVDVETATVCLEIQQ

[3] = biological target: AMP-activated protein kinase, AMPK (Homo sapiens) (UniProt P54646+O43741+P54619+Q9UGJ0+Q9Y478+Q13131+Q9UGI9); experiment: AMP-dependent Kinase enzyme assay. An in vitro enzyme assay that detects ADP turnover that is directly proportional to AMPK activity. This uses naive AMPK that is activated during the assay with MK-8722; format: functional; conditions: 30 µM
[4] = biological target: Sialic acid-binding Ig-like lectin 9 (Homo sapiens) (UniProt Q9Y336); experiment: Hs-Siglec9 ALPHAscreen SOP 20170721; conditions: 10 µM
[5] = tested on: Trypanosoma cruzi; experiment: Trypanosoma cruzi phosphomannomutase and mannose-1-phosphate guanylyltransferase assay; format: functional; conditions: 10 µM
[6] = biological target: T2, Arginase-2, mitochondrial (Homo sapiens) (UniProt P78540); experiment: in vitro enzyme assay to detect the production of urea directly proportional to the activity of Arginase II; format: functional; conditions: 33.3 µM; note: in the data most compounds retested in dose-response had high values
T2 sequence (whole entry): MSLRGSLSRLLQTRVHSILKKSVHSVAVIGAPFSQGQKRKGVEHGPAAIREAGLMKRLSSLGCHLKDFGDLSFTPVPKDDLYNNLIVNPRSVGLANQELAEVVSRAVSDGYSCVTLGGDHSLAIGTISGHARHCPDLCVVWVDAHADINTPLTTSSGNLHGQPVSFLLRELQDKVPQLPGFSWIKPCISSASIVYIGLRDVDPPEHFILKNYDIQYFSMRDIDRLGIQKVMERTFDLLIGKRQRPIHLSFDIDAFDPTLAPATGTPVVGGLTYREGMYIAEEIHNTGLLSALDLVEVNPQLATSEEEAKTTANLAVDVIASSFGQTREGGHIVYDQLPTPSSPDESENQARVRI

[7] = biological target: T3, Proteasome subunit beta (Trypanosoma cruzi) (UniProt O96673); experiment: Trypanosoma cruzi proteasome chymotrypsin-like activity (TcProtChymo) assay.; note: in the data most compounds retested in dose-response had high values; format: functional; conditions: 9.37 µM
T3 sequence (whole entry): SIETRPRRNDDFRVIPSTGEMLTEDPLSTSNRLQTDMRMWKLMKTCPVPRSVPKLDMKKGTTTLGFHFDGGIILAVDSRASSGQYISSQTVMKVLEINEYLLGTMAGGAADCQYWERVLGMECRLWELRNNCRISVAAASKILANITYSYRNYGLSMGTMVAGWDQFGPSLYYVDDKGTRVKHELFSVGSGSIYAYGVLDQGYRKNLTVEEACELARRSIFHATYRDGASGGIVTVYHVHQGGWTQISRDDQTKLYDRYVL

[8] = species: Homo sapiens; experiment: To identify inhibition of the IFN signalling (Jak-Stat) pathway via expression of an eGFP reporter gene under the control of an IFN-stimulated response element (ISRE) containing MxA promoter.; format: functional; conditions: 30 µM
[9] = biological target: T4, Tyrosyl-tRNA synthetase, putative (Trypanosoma cruzi (strain CL Brener)) (UniProt Q4DSP6); experiment: Trypanosoma cruzi tyrosyl tRNA synthetase (TcYRS) _High Tyrosine SOP; format: functional; conditions: 30 µM; note: in the data most compounds retested in dose-response had high values
T4 sequence (whole entry): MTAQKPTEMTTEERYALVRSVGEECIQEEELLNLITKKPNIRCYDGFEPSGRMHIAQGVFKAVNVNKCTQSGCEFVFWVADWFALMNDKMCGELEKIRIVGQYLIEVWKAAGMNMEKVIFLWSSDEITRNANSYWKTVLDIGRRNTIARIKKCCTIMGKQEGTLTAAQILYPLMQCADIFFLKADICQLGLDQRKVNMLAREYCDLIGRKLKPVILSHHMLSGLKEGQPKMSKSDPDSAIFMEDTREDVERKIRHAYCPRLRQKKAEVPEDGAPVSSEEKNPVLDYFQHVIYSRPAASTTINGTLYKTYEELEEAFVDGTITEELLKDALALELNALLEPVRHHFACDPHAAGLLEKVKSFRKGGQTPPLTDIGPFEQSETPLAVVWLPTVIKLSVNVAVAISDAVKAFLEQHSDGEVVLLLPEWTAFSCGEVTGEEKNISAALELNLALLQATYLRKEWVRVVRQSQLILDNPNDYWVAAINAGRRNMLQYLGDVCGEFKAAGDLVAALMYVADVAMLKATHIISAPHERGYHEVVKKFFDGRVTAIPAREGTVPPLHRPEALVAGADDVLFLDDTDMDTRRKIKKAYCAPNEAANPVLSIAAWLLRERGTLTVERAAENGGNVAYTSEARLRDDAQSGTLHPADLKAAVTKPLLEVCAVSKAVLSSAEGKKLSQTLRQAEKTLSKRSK

[10] = biological target: T4, Tyrosyl-tRNA synthetase, putative (Trypanosoma cruzi (strain CL Brener)); experiment: Trypanosoma cruzi tyrosyl tRNA synthetase (TcYRS) SOP; format: functional; conditions: 30 µM
[11] = biological target: Chromo domain-containing protein 1 (Saccharomyces cerevisiae (strain ATCC 204508 / S288c) (Baker's yeast)) (UniProt P32657); experiment: ScCHD-1 Enzyme Inhibition Assay; format: functional; conditions: 30 µM; note: in the data most compounds retested in dose-response had high values
Chromo domain-containing protein 1 (Saccharomyces cerevisiae (strain ATCC 204508 / S288c) (Baker's yeast)), sequence (P32657 whole entry, the tested form may be a part): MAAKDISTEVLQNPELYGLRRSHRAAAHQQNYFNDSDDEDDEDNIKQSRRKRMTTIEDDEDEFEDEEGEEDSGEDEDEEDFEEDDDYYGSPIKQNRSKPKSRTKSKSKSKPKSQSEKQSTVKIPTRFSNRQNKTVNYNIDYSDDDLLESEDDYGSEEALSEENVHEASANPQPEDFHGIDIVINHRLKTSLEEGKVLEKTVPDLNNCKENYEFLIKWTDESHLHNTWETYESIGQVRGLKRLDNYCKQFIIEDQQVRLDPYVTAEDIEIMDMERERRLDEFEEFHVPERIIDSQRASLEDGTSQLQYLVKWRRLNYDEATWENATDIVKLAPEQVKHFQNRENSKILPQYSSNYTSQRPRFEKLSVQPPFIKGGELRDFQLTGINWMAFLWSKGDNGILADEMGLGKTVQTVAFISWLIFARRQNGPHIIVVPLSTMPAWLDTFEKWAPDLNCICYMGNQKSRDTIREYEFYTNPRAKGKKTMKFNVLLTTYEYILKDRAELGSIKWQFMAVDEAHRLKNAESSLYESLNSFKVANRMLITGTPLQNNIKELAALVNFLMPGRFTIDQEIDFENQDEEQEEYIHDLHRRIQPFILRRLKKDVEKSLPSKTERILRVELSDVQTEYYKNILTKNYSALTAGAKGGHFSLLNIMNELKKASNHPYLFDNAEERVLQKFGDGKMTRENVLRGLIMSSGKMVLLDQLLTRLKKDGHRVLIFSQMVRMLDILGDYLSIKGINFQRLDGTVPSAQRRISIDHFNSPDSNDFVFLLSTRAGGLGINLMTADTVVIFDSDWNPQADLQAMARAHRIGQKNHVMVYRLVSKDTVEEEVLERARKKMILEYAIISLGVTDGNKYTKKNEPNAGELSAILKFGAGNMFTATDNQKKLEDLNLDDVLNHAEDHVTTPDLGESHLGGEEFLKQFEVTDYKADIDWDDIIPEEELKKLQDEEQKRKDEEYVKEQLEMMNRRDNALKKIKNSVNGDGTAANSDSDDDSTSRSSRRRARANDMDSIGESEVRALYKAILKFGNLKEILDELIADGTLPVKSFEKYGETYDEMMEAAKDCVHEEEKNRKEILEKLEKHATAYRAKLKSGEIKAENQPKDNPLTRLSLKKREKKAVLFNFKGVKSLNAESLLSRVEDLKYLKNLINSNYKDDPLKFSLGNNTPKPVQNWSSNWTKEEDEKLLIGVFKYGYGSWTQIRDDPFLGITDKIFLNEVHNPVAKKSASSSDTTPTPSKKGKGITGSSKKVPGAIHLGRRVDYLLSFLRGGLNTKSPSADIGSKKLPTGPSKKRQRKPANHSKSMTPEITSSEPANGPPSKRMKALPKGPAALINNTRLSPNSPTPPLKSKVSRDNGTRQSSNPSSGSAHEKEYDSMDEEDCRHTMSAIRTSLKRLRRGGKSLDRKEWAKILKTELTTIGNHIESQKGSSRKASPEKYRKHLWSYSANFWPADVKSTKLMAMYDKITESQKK

Protein translocase subunit SecA (Escherichia coli (strain K12)), sequence (P10408 whole entry): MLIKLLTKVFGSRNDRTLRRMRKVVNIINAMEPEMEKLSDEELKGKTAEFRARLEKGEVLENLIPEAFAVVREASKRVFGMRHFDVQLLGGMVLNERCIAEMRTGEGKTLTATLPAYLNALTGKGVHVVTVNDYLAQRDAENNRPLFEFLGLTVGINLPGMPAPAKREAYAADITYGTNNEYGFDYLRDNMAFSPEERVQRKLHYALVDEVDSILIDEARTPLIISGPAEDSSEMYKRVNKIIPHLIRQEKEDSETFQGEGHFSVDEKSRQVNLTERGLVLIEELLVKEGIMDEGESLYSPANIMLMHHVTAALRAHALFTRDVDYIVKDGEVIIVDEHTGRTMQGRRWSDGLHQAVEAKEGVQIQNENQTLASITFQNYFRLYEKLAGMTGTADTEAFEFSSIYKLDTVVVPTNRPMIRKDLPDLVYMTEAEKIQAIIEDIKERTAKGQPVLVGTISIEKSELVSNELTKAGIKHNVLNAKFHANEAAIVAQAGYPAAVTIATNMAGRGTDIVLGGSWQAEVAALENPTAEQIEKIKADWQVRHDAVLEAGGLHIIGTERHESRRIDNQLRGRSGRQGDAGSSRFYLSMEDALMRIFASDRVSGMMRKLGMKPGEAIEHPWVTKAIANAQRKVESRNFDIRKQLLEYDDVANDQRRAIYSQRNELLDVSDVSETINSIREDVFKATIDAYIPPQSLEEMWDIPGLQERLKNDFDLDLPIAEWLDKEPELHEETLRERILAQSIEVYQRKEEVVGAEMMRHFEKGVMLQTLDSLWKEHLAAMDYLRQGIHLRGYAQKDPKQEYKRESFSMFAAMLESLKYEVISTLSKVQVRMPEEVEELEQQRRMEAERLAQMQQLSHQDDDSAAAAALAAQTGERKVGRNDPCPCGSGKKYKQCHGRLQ
Sialic acid-binding Ig-like lectin 9 (Homo sapiens), sequence (Q9Y336 whole entry): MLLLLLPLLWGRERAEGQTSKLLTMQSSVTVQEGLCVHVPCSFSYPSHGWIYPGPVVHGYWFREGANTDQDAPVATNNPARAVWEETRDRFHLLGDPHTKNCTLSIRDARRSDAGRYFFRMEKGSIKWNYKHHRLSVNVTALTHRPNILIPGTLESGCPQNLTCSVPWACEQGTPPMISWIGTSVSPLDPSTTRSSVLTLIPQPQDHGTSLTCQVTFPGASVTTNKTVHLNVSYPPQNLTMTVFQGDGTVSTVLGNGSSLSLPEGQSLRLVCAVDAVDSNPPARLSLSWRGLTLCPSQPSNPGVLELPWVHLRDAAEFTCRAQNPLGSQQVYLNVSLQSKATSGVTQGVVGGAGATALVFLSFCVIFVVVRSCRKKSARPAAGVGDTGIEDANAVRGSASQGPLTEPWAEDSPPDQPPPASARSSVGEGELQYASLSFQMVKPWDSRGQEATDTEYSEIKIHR

| Structure (SMILES) | Percent Effect [1] | Percent Effect [2] | Percent Effect [3] | Percent Effect [4] | Percent Effect [5] | Percent Effect [6] | Percent Effect [7] | Percent Effect [8] | Percent Effect [9] | Percent Effect [10] | Percent Effect [11] |
| --- | --- | --- | --- | --- | --- | --- | --- | --- | --- | --- | --- |
| Cc1cccc(Nc2nccnc2C2CCCN2CC(=O)N(C)C)n1 (configuration not stated) | -5.74% | 8% | -0.423% | 3.06% | 5.32% | -3.5% | -3.08% | 1.25% | 4.25% | 6.41% | 3.88% |
| O=C(O)c1cc(S(=O)(=O)Nc2ccc(Cl)cc2)cc2c1OCCO2 | -4.18% | -8.86% | 4.72% | 2.13% | -2.97% | 4.09% | 8.75% | -2.12% | -18.8% | -15.2% | -21.4% |
| O=C(C1SCCc2sccc21)N1CCC(O)CC1 (configuration not stated) | -4.42% | -5.41% | 2.06% | 0.929% | -6.25% | 0.833% | 6.34% | 5.86% | 5.94% | 1.22% | 1.03% |
| CCc1cnc2c(c1NCc1cccc(OC)c1)c(=O)n(C)c(=O)n2C | -0.146% | 23.4% | -3.97% | -14.3% | 0.0986% | -4.52% | 5.74% | 19.2% | 3.17% | 14.1% | -8.85% |
| CNC(=O)C1(CCCc2cccnc2)CCCCN1 (configuration not stated) | -1.25% | 23% | 5.4% | -8.22% | 3.95% | 0.696% | 17.6% | 19% | 1.07% | 9.09% | -15.7% |
| CC(C)N1CCOCC2(CN(Cc3nccs3)CCO2)C1 (configuration not stated) | -5.04% | 20.8% | -4.7% | -3.15% | 2.66% | 0.645% | 16.7% | 3.46% | 9.52% | 14.1% | -7.32% |
| CC(NC(=O)NCCn1ccnc1)c1ccc2c(c1)NC(=O)CO2 (configuration not stated) | -4.14% | 10.1% | 1.48% | 0.18% | -7.65% | -1.52% | -0.409% | 17.8% | 0.493% | 13.9% | -1.54% |
| Cc1nn(C)c(N(C)C)c1CNCc1ccccc1CN(C)C | -1.22% | 24.1% | -13.2% | -7.18% | -1.54% | -6.24% | 15.9% | -0.0229% | 1.04% | 2.53% | -30.7% |
| COc1cccc2c1OCC(CNC(=O)CNC(N)=O)C2 (configuration not stated) | -5.81% | 10.8% | -3.03% | 22.4% | 7.33% | 1.24% | 4.72% | -5.45% | 5.38% | 13.6% | -9.37% |
| COCCn1cc(C(=O)N2CCCC2c2cccc(F)c2)ccc1=O (configuration not stated) | 1.54% | -5.41% | -0.655% | 0.523% | -2.7% | 2.38% | 7.07% | -0.304% | -2.65% | -56.1% | -2.35% |
| Cc1ccc(NC2CCN(C(=O)c3ccc(Cl)o3)CC2)nn1 | -6.79% | 0% | 5.42% | -2.43% | -6.01% | 1.15% | 17.4% | 24.5% | 0.49% | -7.32% | 4.23% |
| COc1cc2cc(C(=O)N[C@@H](C)C(=O)O)n(C)c2c(OC)c1OC | 0.309% | 4% | 0.773% | 3.31% | -5.89% | -12.8% | 13.1% | 0.994% | 8.47% | 7.69% | -9.47% |
| COCCCNC(=O)CN(C)C(=O)c1cc(C)sc1C | -3.23% | -359% | 0.833% | 1.88% | -4.55% | -1.66% | 4.67% | 14.8% | 5.94% | 15.8% | -1.76% |
| O=C(Nc1cc(F)ccc1OCC1CCCO1)c1ccccn1 (configuration not stated) | -2.56% | 2.6% | 23.7% | 12.2% | 3.04% | 3.16% | 0.242% | 2.47% | 2.86% | 9.41% | -15.1% |
| O=C(NCCc1ccc(Cl)s1)NCc1nnc2n1CCC2 | -5.75% | 18.4% | -1.91% | -9.75% | -6.07% | -3.96% | 15.5% | 4.94% | 4.43% | 11.1% | -7.66% |
| c1cnc(-c2nc(CN3CCOC(Cn4cncn4)C3)cs2)nc1 (configuration not stated) | -3.88% | 29.7% | -7.99% | -4.32% | -0.66% | -12.8% | 9.91% | 18.1% | 1.48% | 13.6% | -6.92% |
| CC(NC(=O)c1cccs1)C(=O)NCc1ccccc1CN1CCCC1 (configuration not stated) | -4.29% | 23.4% | -5.29% | 2.04% | 4.12% | 3.2% | 12.5% | 5.06% | 12.6% | 21.9% | -11.2% |
| CC(C)c1nc(CN2CCN(CC3CCCO3)CC2)cs1 (configuration not stated) | 1.19% | 10.4% | -7.85% | -14% | -1.47% | 6.95% | 14.8% | 17.1% | 4.76% | 9.41% | -15.6% |
| Cn1cnnc1C1CCCN(C(=O)NCCOc2ccccc2)C1 (configuration not stated) | -3.04% | 23.4% | 1.73% | -22.3% | 4.8% | -1.47% | 15.9% | 16.1% | 5.71% | 21.2% | -12% |
| O=C(c1ccc(Br)o1)N1CCN(Cc2ccc(OC(F)(F)F)cc2)CC1 | -1.82% | 5.48% | 27.2% | -16.1% | -1.96% | -0.455% | 8.87% | 37.2% | 2.15% | 7.5% | -3.29% |
| O=C(Cc1ccccc1)N1CCC2(CC(=O)N(c3ccsc3)C2)C1 (configuration not stated) | -0.7% | 8.11% | -4.26% | -6.07% | 3.52% | 11.2% | 13.8% | -6.08% | 14.8% | -28.1% | -3.9% |
| Cc1cccc(CN2CCN(Cc3ccccc3)CC(O)C2)n1 (configuration not stated) | -1.78% | 0% | -4.59% | 2.56% | -0.193% | -1.43% | 9.14% | 4.22% | 8.99% | 19.5% | -3.04% |
